Screening results (PubChem)
In the library only some 17% were active in any assay of this set; here they are far more common.
TDP1 cell noCPT = qHTS for Inhibitors of human tyrosyl-DNA phosphodiesterase 1 (TDP1): qHTS in cells in absence of CPT; DT40 Tdp1-/- hTDP1 cells, no CPT, ATP luminescence, 48 h; Potency, µM (doses to about 46.2 µM), hits mostly inhibitors; actives 15% (n = 420,000); note: nearly all actives have a fitted effect of over 55% in size
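Readout: luminescence from CellTiter-Glo after 30 min in the dark at RT. Cells: DT40 Tdp1-/- with stable hTDP1, 400/well. Exposure: compounds alone, ≥48 hr, 37 °C.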
TDP1 inh = inhibitors of human tyrosyl-DNA phosphodiesterase TDP1; recombinant TDP1, AlphaScreen DNA substrate cleavage; Potency, µM (top dose mostly 130 µM), usual class: inhibitors; actives 0.28% (n = 350,000); AID 485290; note: nearly all actives have a fitted effect of over 40% in size
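Tdp1 1 nM final; 15 min RT w/ cpd; substrate 15 nM, 5 min; beads 10 ug/ml, 10 min; AlphaScreen read. Neg ctrl: no enzyme.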
DT40 TDP1 CPT = DT40-hTDP1 cell growth loss with CPT. AID 686979. Potency, µM (top dose mostly 46.2 µM), most hits filed as inhibitors. actives 12% (n = 420,000). chicken DT40 Tdp1-/-;hTDP1 cells + 20 nM CPT, ATP luminescence, 48 h; note: nearly all actives have a fitted effect of over 55% in size
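Chicken DT40 Tdp1-/- cells complemented with human TDP1, 400 cells/well, exposed to compounds plus 20 nM camptothecin for at least 48 h at 37 C; viability read as ATP content by CellTiter-Glo luminescence.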
ClpP mod = qHTS Assay for Activators of ClpP | Potency, µM (highest dose often 57.5 µM) | purified B. subtilis ClpP, FRET peptide cleavage, 20 min | ATP-dependent Clp protease proteolytic subunit (Bacillus subtilis (strain 168)), P80244 | actives 1.9% (n = 340,000) | AID 651965, 2013; active = well fitted falling curve with a large enough effect; inconclusive = small, poorly fitted or top-dose-only effect; inactive = no such curve, though single readings can be large or run the other way; note: the source files actives as falling curves though it sought activators and does not explain the sign; nearly all actives have a fitted effect of over 65% in size
Target sequence (P80244 whole entry, looked up): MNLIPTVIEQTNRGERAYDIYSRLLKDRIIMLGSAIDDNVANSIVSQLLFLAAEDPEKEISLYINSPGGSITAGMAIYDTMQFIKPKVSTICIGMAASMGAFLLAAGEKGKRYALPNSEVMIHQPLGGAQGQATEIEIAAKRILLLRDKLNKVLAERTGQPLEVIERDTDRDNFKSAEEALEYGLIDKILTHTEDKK
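ClpP 10 microg/mL final, pH 8 Tris/KCl buffer with BSA, glycerol, Tween-20; compound pinned in; FRET-FV substrate; RT 20 min; Ex320/Em430; ΔFRET vs ADEP 5.8 microM, DMSO, no enzyme.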
A number is an active result; [ ] = remark or other dose. Unless noted, calls come from the whole dose curve; as a rule, active = well fitted curve in the direction sought with a large enough effect; inconclusive = small, poorly fitted or top-dose-only effect, or another doubt; inactive = no such curve, though single readings can be large; an effect the other way counts as inactive or inconclusive.

Screening C=C1C=C(C(F)(F)F)n2ncc(C(=O)NCc3ccc(F)cc3)c2N1 returned TDP1 cell noCPT inconclusive, DT40 TDP1 CPT inconclusive and ClpP mod inactive.
`Oc1[nH]c2ccc(Br)cc2c1N=NC(=S)NCC1CCCO1` (centres undefined) gave TDP1 cell noCPT inconclusive, TDP1 inh inactive and DT40 TDP1 CPT inconclusive.
`COc1cc(OC)cc(C(=O)N[C@H](C(=O)Nc2nc(-c3ccc(OC)c(OC)c3)cs2)C(C)C)c1` gave TDP1 cell noCPT 13µM, DT40 TDP1 CPT 18.4µM and ClpP mod inactive.
O=C(NC1CCCCC1)C(c1ccco1)N(Cc1cccs1)C(=O)Cn1nnc2ccccc21 (centres undefined) was read as TDP1 cell noCPT inactive, TDP1 inh inactive, DT40 TDP1 CPT inconclusive and ClpP mod inactive.
`COCCn1c(=O)c(-c2cccs2)nc2cnc(Oc3ccccc3)nc21` gave TDP1 cell noCPT inactive and DT40 TDP1 CPT inconclusive.
For CN(Cc1ccco1)C(=O)c1cccc(S(=O)(=O)N2CCN(Cc3ccccc3)CC2)c1 the results were TDP1 cell noCPT inconclusive, DT40 TDP1 CPT inconclusive and ClpP mod inactive.
Screening O=C(Cn1nc(CNc2ccc(Br)cc2)[n+]2c1CCCCC2)c1ccc([N+](=O)[O-])cc1 returned TDP1 cell noCPT 11.6µM, TDP1 inh inactive, DT40 TDP1 CPT 6.51µM and ClpP mod inactive.
COc1ccccc1CNC(=O)CCNS(=O)(=O)c1ccc2c(c1)CCCC(=O)N2 was read as TDP1 inh inactive and ClpP mod inactive.
For CCCCCCCC/C=C\CCCCCCCC(=O)NCc1ccc(O)c(OC)c1 the results were TDP1 cell noCPT inconclusive, TDP1 inh inactive and DT40 TDP1 CPT 3.3µM.
`CCOC(=O)c1ccc(NC(=O)NCc2ccccn2)cc1` gave TDP1 cell noCPT inactive, TDP1 inh inactive, DT40 TDP1 CPT inactive and ClpP mod inactive.
For CCN1CCN(CCCNC(=O)c2cc3cc4ccc(OC)cc4nc3o2)CC1 the results were TDP1 cell noCPT inconclusive, TDP1 inh inactive, DT40 TDP1 CPT inactive and ClpP mod inactive.
Screening COc1ccc(CCNC(=O)C2CC(O)CN2S(=O)(=O)c2ccc(Cl)cc2)cc1OC (centres undefined) returned TDP1 cell noCPT inactive, TDP1 inh inactive, DT40 TDP1 CPT inconclusive and ClpP mod inactive.
CCOc1ccc(CC(=O)Nc2c(C(=O)c3ccc(F)cc3)oc3ccc(Cl)cc23)cc1OCC was read as TDP1 cell noCPT inactive, TDP1 inh inactive, DT40 TDP1 CPT inactive and ClpP mod inactive.
OC1CCCCC1 was read as TDP1 cell noCPT inactive, TDP1 inh inactive, DT40 TDP1 CPT inactive and ClpP mod inactive.
`C[C@@H]1COC(=O)[C@H](Cc2ccc(F)cc2)CC/C=C/C[C@@H](CC(=O)N[C@H](CO)Cc2ccccc2)C(=O)N1` gave TDP1 cell noCPT inconclusive, TDP1 inh inactive, DT40 TDP1 CPT inconclusive and ClpP mod inactive.
For Clc1ccc(CO/N=C/c2c(-c3ccccc3)nc3n2CCS3)c(Cl)c1 the results were TDP1 cell noCPT inconclusive, TDP1 inh inactive, DT40 TDP1 CPT inconclusive and ClpP mod 35µM.
COc1cc(Nc2ncc3c(n2)CCN(C(=O)Nc2ccc(C(C)C)cc2)C3)cc(OC)c1OC was read as TDP1 cell noCPT 12µM, DT40 TDP1 CPT inconclusive and ClpP mod inactive.
CCOc1ccccc1NC(=O)c1cc(-c2ccccn2)nc2ccccc12 was read as TDP1 cell noCPT 10µM, TDP1 inh inactive, DT40 TDP1 CPT 21µM and ClpP mod inactive.
Screening COc1cccc(-n2c(SCC(N)=O)nnc2-c2ccco2)c1 returned TDP1 cell noCPT inactive, TDP1 inh inactive, DT40 TDP1 CPT inactive and ClpP mod 32µM.
Screening COc1ccc(C(CC(=O)c2ccc(C)cc2)Sc2ccccc2N)cc1 (centres undefined) returned TDP1 cell noCPT inconclusive, DT40 TDP1 CPT 23.1µM and ClpP mod inactive.
CCCCOC(=O)c1ccc(NC(=O)c2cc3c(=O)n4cccc(C)c4nc3n2C)cc1 was read as TDP1 cell noCPT inconclusive, TDP1 inh inactive, DT40 TDP1 CPT inconclusive and ClpP mod inactive.
`COc1ccc(CCNC(=O)c2c(O)nc3c(C)cccn3c2=O)cc1` gave TDP1 cell noCPT inconclusive, TDP1 inh inactive, DT40 TDP1 CPT 16µM and ClpP mod inactive.
O=C(NCC[C@@H]1CC[C@@H](NS(=O)(=O)Cc2ccccc2)[C@@H](CO)O1)C1CC1 was read as TDP1 cell noCPT inactive, DT40 TDP1 CPT inactive and ClpP mod inactive.
CCc1ccc(NC(=O)C2CCN(c3nnc(-n4c(C)ccc4C)s3)CC2)cc1 was read as TDP1 cell noCPT 23µM, TDP1 inh inactive, DT40 TDP1 CPT 16µM and ClpP mod inactive.
For CCOC(=O)c1ccc2ncc(C(=O)OCC)c(Nc3ccc(C)c(Br)c3)c2c1 the results were ClpP mod inactive.
For Cn1c(=O)cc(SCC(=O)N2CCN(c3ccc(F)cc3)CC2)c2ccc(Cl)cc21 the results were TDP1 cell noCPT inactive, TDP1 inh inactive, DT40 TDP1 CPT inactive and ClpP mod inactive.
For O=C1C2C3C=CC(C3)C2C(=O)N1/N=C/c1cn(Cc2ccccc2)c2ccccc12 (centres undefined) the results were TDP1 cell noCPT inconclusive, TDP1 inh inactive, DT40 TDP1 CPT 16µM and ClpP mod inactive.
Screening CCn1c(C)c(C)c2cc(C(=O)N3CCCC3)ccc21 returned TDP1 cell noCPT inactive, TDP1 inh inactive, DT40 TDP1 CPT inactive and ClpP mod inactive.
For COc1ccc(-c2nc3cc(NC(=O)c4ccc(C)cc4)ccc3o2)cc1Cl the results were TDP1 cell noCPT inconclusive, TDP1 inh inactive[12.3 µM], DT40 TDP1 CPT 21µM and ClpP mod inactive.
`CC(=O)Nc1nc(-c2ccc(Cl)cc2)ns1` gave TDP1 cell noCPT inconclusive, TDP1 inh inactive, DT40 TDP1 CPT inconclusive and ClpP mod inactive.
For Cc1cccc(-n2ncc3c(NCCc4ccc(S(N)(=O)=O)cc4)ncnc32)c1 the results were TDP1 cell noCPT inconclusive, TDP1 inh inactive, DT40 TDP1 CPT 29.1µM and ClpP mod inactive.
`CC(=O)CSc1ncnc2sc3c(c12)CCC(C)C3` (centres undefined) gave TDP1 cell noCPT inactive, TDP1 inh inactive, DT40 TDP1 CPT inactive and ClpP mod inactive.
For Cc1cccc(NC(=S)N=Nc2c(O)[nH]c3ccccc23)c1 the results were TDP1 cell noCPT 4.6µM, TDP1 inh inactive, DT40 TDP1 CPT 3.3µM and ClpP mod inactive.
`COc1ccc(-n2nc([N+](=O)[O-])c(=NCCc3cccc(C)c3)n2O)cc1` gave TDP1 cell noCPT inconclusive, TDP1 inh inactive and DT40 TDP1 CPT inconclusive.
Cc1ccc(-n2sc3cc(F)ccc3c2=O)c(C)c1 was read as TDP1 cell noCPT 2.3µM, DT40 TDP1 CPT 2.9µM and ClpP mod inactive.
For C/C=C/COC(=O)c1[nH]c2c(c1C)C(=O)CC(c1ccc(N(C)C)cc1)C2 (centres undefined) the results were TDP1 cell noCPT 16.4µM, TDP1 inh inactive, DT40 TDP1 CPT 25.9µM and ClpP mod inactive.
